This note sets out measurements from the supplement of paper PMC6522484.

± gives the standard deviation of the averaged measurements.

Assay [1] relates to DLD1. Briefly: cell viability (CellTiter-Glo) relative to plate median (fraction of plate median); higher = more viable cells. Conditions: 5 µM; treatment time 24 h; reporter: 7TFP. The procedure, abridged:
(§1)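 Colorectal cancer cell lines stably carrying lentiviral TCF/Wnt firefly luciferase reporters (7TFP or TCF4/Wnt) were plated in 384-well plates and, 24 h later, given library compounds at a final 5 µM for 24 h. Firefly luciferase or CellTiterGlo luminescence was read on parallel plates with a Tecan F500 reader. Each well's signal was normalised to the plate median in webcellHTS2 (additive, without log transformation). Values are the mean of two independent replicates.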

The test system of assay [2] is HCT116. The assay is described as above. The settings on record: 5 µM; treatment time 24 h; reporter: TCF4/Wnt. The method in brief:
as §1

For assay [3], the system named is SW480. The description is as above. The settings on record: 5 µM; treatment time 24 h; reporter: 7TFP. The procedure, abridged:
as §1

The test system of assay [4] is DLD1. As to the kind of experiment: TCF/Wnt firefly luciferase reporter signal relative to plate median (fraction of plate median); higher = higher Wnt reporter signal. Conditions: 5 µM; treatment time 24 h; reporter: 7TFP. The procedure, abridged: as §1
For assay [5], the system named is SW480. The description is as above. The settings on record: 5 µM; treatment time 24 h; reporter: 7TFP. The procedure, abridged:
as §1

Turning to `O=C(CNC(=O)c1ccc(Cl)cc1)NO`, the cell viability in assay [1] was determined as 0.978 ± 0.025; in assay [2] it was 1 ± 0.041; in assay [3] it was 0.931 ± 0.026. The “TCF/Wnt firefly luciferase reporter signal” value in assay [4] was 1.03 ± 0.048; in assay [5], 1.13 ± 0.028.
The like results for `CNC1(C)C2CCC(C2)C1(C)C` (stereo not given) were, in that order, 0.844 ± 0.018, 0.972 ± 0.11, 0.924 ± 0.038, 1.05 ± 0.021 and 0.904 ± 0.054.
On the same counts, the results for `COc1ccc(/C=C/C(=O)c2cc(O)ccc2O)cc1` are 0.979 ± 0.044, 0.959 ± 0.073, 0.98 ± 0.029, 1.18 ± 0.014 and 1.05 ± 0.17.
The like results for `O=C(O)c1cn(-c2ccc(F)cc2)c2cc(N3CCNCC3)c(F)cc2c1=O` were, in that order, 0.906 ± 0.012, 0.949 ± 0.029, 0.998 ± 0.046, 1.08 ± 0.11 and 1.06 ± 0.1.
On to `NC1(C(=O)O)CC1`, for which the cell viability worked out at 0.997 ± 0.061 in assay [1], 0.9665 ± 0.0021 in assay [2] and 0.9795 ± 0.0064 in assay [3]. Moreover, the “TCF/Wnt firefly luciferase reporter signal” value in assay [4] is 0.885 ± 0.045; in assay [5], 0.919 ± 0.059.
On to `COc1cc(O)c(C(C)=O)c(OC)c1`, for which the cell viability in assay [1] was found to be 1.12 ± 0.11; in assay [2] it was 1.03 ± 0.059; in assay [3], 1.055 ± 0.0071. Also, the results for the “TCF/Wnt firefly luciferase reporter signal” value in assay [4] and in assay [5] were 0.978 ± 0.19 and 0.983 ± 0.11, respectively.
On the same counts, the results for `CC(=O)OC(C)(C)[C@@H]1Cc2cc3ccc(=O)oc3cc2O1` are 1.06 ± 0.014, 1.1 ± 0.014, 1.03 ± 0.062, 0.896 ± 0.039 and 0.944 ± 0.077.
On the same counts, the results for `CO[C@H]1C[C@H](O[C@@H]2/C(C)=C/C[C@@H]3C[C@@H](C[C@]4(CC[C@H](C)[C@@H](C5CCCCC5)O4)O3)OC(=O)[C@@H]3C=C(C)/C(=N/O)[C@H]4OC/C(=C\C=C\[C@@H]2C)[C@]43O)O[C@@H](C)[C@@H]1O` are 0.919 ± 0.021, 0.962 ± 0.038, 0.962 ± 0.037, 1.05 ± 0.021 and 1.08 ± 0.035.
With `CC(C)Cc1ccc(C(C)C(=O)O)cc1` (stereo not given), the cell viability in assay [1] was found to be 0.962 ± 0.082; in assay [2] it was 1.04 ± 0.028; in assay [3], 1.04 ± 0.068. Also, the “TCF/Wnt firefly luciferase reporter signal” value in assay [4] was found to be 1.03 ± 0.021; in assay [5], 1.06 ± 0.028.
The like results for `COC(=O)C1=CO[C@@H](O[C@@H]2O[C@H](CO)[C@@H](O)[C@H](O)[C@H]2O)[C@H]2[C@@H]1C(=O)C[C@@H]2C` were, in that order, 1.03 ± 0.067, 0.992 ± 0.083, 0.982 ± 0.026, 1.08 ± 0.064 and 1.06 ± 0.021.
As for `O=C([O-])c1ccccc1O.[Na+]`, the cell viability turned out to be 1.06 ± 0.035 in assay [1], 1.02 ± 0.077 in assay [2] and 1.07 ± 0.028 in assay [3]. Moreover, the “TCF/Wnt firefly luciferase reporter signal” value is 1.04 ± 0.09 in assay [4] and 1.02 ± 0.014 in assay [5].
The like results for `CC(C)=CC1C(C(=O)O)C1(C)C` (stereo not given) were, in that order, 1 ± 0.037, 0.98 ± 0.057, 0.977 ± 0.047, 0.897 ± 0.065 and 1.02 ± 0.058.
Consider `CC1(C)C=Cc2cc3ccc(=O)oc3cc2O1`, for which the figures for the cell viability in assay [1], in assay [2] and in assay [3] were 0.979 ± 0.087, 1 ± 0.043 and 1.04 ± 0.042, respectively. For the same compound, the “TCF/Wnt firefly luciferase reporter signal” value in assay [4] worked out at 1.21 ± 0.13; in assay [5], 1.165 ± 0.0071.
With `CCC1(c2ccccc2)C(=O)NCNC1=O`, the results for the cell viability in assay [1], in assay [2] and in assay [3] were 1.02 ± 0.029, 0.994 ± 0.15 and 1 ± 0.025, respectively. The “TCF/Wnt firefly luciferase reporter signal” value in assay [4] was determined as 0.978 ± 0.1; in assay [5] it was 1.06 ± 0.028.
With `CC(=O)O[C@@H]1C[C@H]2C(C)(C)C(=O)CC[C@]2(C)[C@H]2CC[C@@]3(C)[C@H](c4ccoc4)OC(=O)[C@H]4O[C@]43[C@@]21C`, the cell viability came to 0.999 ± 0.086 in assay [1], 0.986 ± 0.011 in assay [2] and 1.01 ± 0.026 in assay [3]. Moreover, the results for the “TCF/Wnt firefly luciferase reporter signal” value in assay [4] and in assay [5] were 0.949 ± 0.087 and 0.899 ± 0.021, respectively.
